Measured values taken from PubChem BioAssay (NCI).
Where “and” joins values, the source holds several entries; their conditions need not be identical. Identical values can stand only once. About 83,000 compounds went through this panel and 20% of them were active in at least one assay; those are over-represented in the sample as a whole.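 Interpretation: 100, growth as untreated; towards 0, rising growth inhibition; 0, no net growth; 0 to -100, cell death. Compounds scoring below 10 were considered active.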 The source holds several records for some structures; these can differ, active in one and inactive in another. Calls of active or inactive are those of the source.

Legend:
Assay in all cases: NCI-60 one-dose screen, 48 h (100 = growth as untreated, 0 = no growth, -100 = all killed)
Settings in all cases: 10 µM
[1] = tested on: RPMI-8226 leukemia
[2] = tested on: OVCAR-8 ovarian
[3] = tested on: OVCAR-5 ovarian
[4] = tested on: OVCAR-4 ovarian
[5] = tested on: SK-OV-3 ovarian
[6] = tested on: IGROV1 ovarian
[7] = tested on: OVCAR-3 ovarian
[8] = tested on: HS 578T breast
[9] = tested on: NCI/ADR-RES ovarian
Method: Growth inhibition of the NCI/ADR-RES human […] tumor cell line is measured as a screen for anti-cancer activity. Cells are grown in 96 well plates and exposed to the test compound for 48 hours. Compounds are tested at a single concentration, which is 10^-5 M for most compounds. The reported endpoint is percent growth (GI% or GIPRCNT), where numbers from 0 - 100% represent growth inhibition, and numbers from -100% - 0 represent cell death. For example, a value of 40 represents 60% growth inhibition. A value of 0 means no net growth occurred over the course of the experiment. A value of -40 indicates 40% of cells at the beginning of the experiment died by the end of the experiment. A value of -100 means all cells are dead at the end of the experiment.
NCI-60 Human Tumor Cell Lines Screen was performed using the standard one-dose NCI protocol, which is described in more detail at https://dtp.cancer.gov/discovery_development/nci-60/default.htm.
Compounds with GIPRCNT values below 10 were considered active. Activity score was based on GIPRCNT using the following formula: […]
Score is 0 for GIPRCNT values of 100 or above, 50 for GIPRCNT values of 0, and 100 for GIPRCNT values of -100.

[10] = tested on: SR leukemia

Measured: growth

C#CCN(Cc1ccc2nc(N)[nH]c(=O)c2c1)c1ccc(C(=O)NC(CCC(=O)O)C(=O)O)cc1 (stereo not given)
inactive: [1] 51.3% | [2] 39.3% | [3] 107% | [4] 103% | [5] 49.7% | [6] 109% | [7] 67.2% | [8] 88.9% | [9] 47.7%

Cc1cc(N(CCOS(C)(=O)=O)CCOS(C)(=O)=O)ccc1C=Nc1ccc(-c2nc(Cc3ccccc3)sc2C)cc1
inactive: [10] 23.4% | [1] 62.3% | [3] 67% | [6] 11.4% | [7] 41.9% | [8] 79.8% | [9] 40.7%
active: [5] 3.43%

CC1=CC(=C(c2ccc(N)cc2)c2ccc(N)cc2)C=CC1=N
inactive: [10] 14.7% and 24.8% | [3] 46.8% and 53.3% | [4] 24.1% and 33.7% | [5] 38.2% | [6] 70% | [8] 23.6% and 89.5% | [9] 86.6% and 101%
-15.6% (active) and 33.4% (inactive): [1]
-35.6% (active) and 28.4% (inactive): [7]
6.23% (active) and 16% (inactive): [2]

Cc1ccc(Sc2ccccc2N)cc1
inactive: [10] 71.6% | [1] 89.8% | [2] 79.1% | [3] 82.7% | [4] 93.6% | [5] 94.9% | [6] 76.2% | [7] 121% | [8] 110% | [9] 84.3%

C=C1C(=O)OC2CC1C(OC(C)=O)C/C(C)=C/CC/C(C)=C\CCC2(C)O (stereo not given)
active: [10] -25.1% | [1] -22.3% | [4] -0.648% | [7] 3.4%
inactive: [3] 65.7% | [5] 102% | [8] 72% | [9] 17.9%

O=[N+]([O-])c1cc[n+]([O-])cc1
inactive: [10] 107% | [1] 102% | [2] 103% | [3] 145% | [4] 111% | [5] 130% | [6] 107% | [7] 114% | [8] 104% | [9] 103%

COc1ccc(C(=O)C(CN(C)C)CN(C)C)cc1
active: [10] -46.3% | [4] -93.8% | [7] -85%
inactive: [1] 64.3% | [2] 41.1% | [3] 116% | [5] 108% | [6] 140% | [8] 83% | [9] 101%

CN(C)CCOC1(Cc2ccc(Cl)cc2Cl)CCC(C(C)(C)C)CC1 (stereo not given)
active: [10] -34.8% and -29.5%
36.5% (inactive) and -27.3% (active): [2]
43.8% (inactive) and 5.22% (active): [3]
11.6% (inactive) and -10% (active): [1]
inactive: [4] 36.1% and 15.1% | [5] 69.6% and 57.8% | [6] 41.7% and 25.3% | [7] 39.5% and 11.1% | [8] 52.4% and 49.6% | [9] 27% and 44.4%
